# BoNT-F LC inh: BoNT F light chain protease inhibition | Multiplex microsphere protease cleavage assay, flow cytometry | inhibition, % at 10 µM | hit rate 0.22% among 360,000 | AID 588497; in the data active means inhibition above about 35%, passing the limit was not always enough; inconclusive means no clear call, values can overlap the other calls; further: plate controls were buffer without enzyme for full effect and enzyme alone for no effect
# Bead autofluor: counter-screen for toxin protease inhibitors: compound fluorescence; compound autofluorescence counterscreen, microsphere flow cytometry; active compounds read high; fluorescence intensity (no concentration beside the values); hit rate 3.1% among 360,000; in the data active means fluorescence intensity above about 16000; inconclusive means no clear call, values can overlap the other calls
# BJeLR lethal: BJeLR cell viability loss | BJeLR (HRASV12) viability, CellTiter-Glo ATP luminescence, 48 h | inhibition, % (no concentration beside the values) | hit rate 0.17% among 300,000 | AID 1554; in the data active means inhibition above about 50%; inconclusive means no clear call, values can overlap the other calls
# Anthrax LF inh2: anthrax lethal factor protease inhibition | multiplex microsphere protease cleavage assay, LF | inhibition, % at 10 µM | hit rate 0.12% among 360,000 | AID 588501; further: plate controls were buffer without enzyme for full effect and enzyme alone for no effect
# BoNT-A LC inh2: inhibitors of Botulinum neurotoxin A light chain protease. multiplex microsphere protease substrate cleavage, flow cytometry. inhibition, % at 10 µM. hit rate 0.17% among 360,000; further: plate controls were buffer without enzyme for full effect and enzyme alone for no effect
# Starred values were filed as active, the others as inactive; ? = inconclusive; · = not tested or not shown. Only some compounds are listed: those with a hit (about 3.5% of all), similar ones and a draw of the others. Unless noted, no stated cut-off is given here; in the data, active means inhibition above about 30%; inconclusive means no clear call, values can overlap the other calls; inactive means below that.
SMILES,BoNT-F LC inh,Bead autofluor,BJeLR lethal,Anthrax LF inh2,BoNT-A LC inh2
Cc1cnc(C(=O)OCC(=O)NC23CC4CC(CC(C4)C2)C3)cn1,0,20090*,-16,1,1
CCc1ccc(CCC(=O)Nc2nc(CC(C)=O)ns2)o1,1,16142*,6,-2,1
OC[C@H]1O[C@@H](c2nc(-c3ccccc3Br)no2)[C@H](O)[C@@H](O)[C@H]1O,4,3513,·,2,0
N#Cc1cccc(-c2csc(C(O)c3ccco3)n2)c1 (stereo not drawn),-7,3593,·,-4,0
O=C(c1sc2ccccc2c1Cl)N1CCN(c2ccccn2)CC1,11,5573,-11,1,2
COc1ccc2c(c1)C=C(C(=O)NCc1ccc(Cl)cc1)CO2,4,20111*,-2,-1,4
Cc1ccccc1NC(=O)c1cccc(N2C(=O)C3CCC(C)CC3C2=O)c1 (stereo not drawn),8,3209,-8,-13,3
Cc1ccccc1C(=O)N1CCC(C(=O)Nc2ccc(S(=O)(=O)N3C(C)CCCC3C)cc2)CC1 (stereo not drawn),-14,3414,·,10,6
CC(C)OC(=O)c1nnn(-c2nonc2N)c1CN1CCc2ccccc2C1,-5,5610,·,0,0
CN(C)S(=O)(=O)c1cccc(-c2cn3ccccc3n2)c1,-18,2379,8,-6,-1
O=S(=O)(NCC1CCCO1)c1ccc(S(=O)(=O)N(Cc2ccc(F)cc2)C2CCCCC2)cc1 (stereo not drawn),5,21632*,7,0,2
CC1=NN(c2ccccc2)C(=O)C1CCC#N (stereo not drawn),2,3307,·,-13,0
Cn1c(N2CCNCC2)nc2ccccc21,0,19898*,0,1,0
Cc1ccc(CC(=O)N2CCN(c3ccccn3)CC2)cc1,-28,3476,1,-3,0
C=CCNC(=O)CSc1nnc(-c2cccs2)o1,0,2089,4,-2,0
Cc1cccc(NS(=O)(=O)c2c(C(=O)N3CCOCC3)c(C)n(C)c2C)c1C,6,5345,-11,-2,2
Cn1ccc2c(-c3ccc(C(N)=O)cc3)cc3c(c21)C1CCC3O1 (stereo not drawn),-5,5374,·,-2,-1
CCc1nc2c(OCCOc3ccc(F)cc3)cccn2c1N(C)C(=O)c1ccc(OC)cc1,-2,2950,·,-3,0
Cc1ccc(OCCCC(=O)NCc2ccco2)cc1,8,20751*,1,-2,6
CCCn1c(S(=O)(=O)O)nc2ccccc21,-10,4035,13,1,1
Cc1nn(-c2ccccc2)c2sc(C(=O)NNC(=O)COc3ccccc3)cc12,1,22047*,6,-5,?
CC(C)N(C(=O)[C@H]1C[C@H](CC(=O)NCC23CC4CC(CC(C4)C2)C3)C(=O)N2CCc3c([nH]c4cc(CCC(=O)N(C)C)ccc34)[C@]12C)C(C)C,1,3528,·,3,0
Cc1ccc(NS(=O)(=O)c2ccc(NC(=O)CN(c3cc([N+](=O)[O-])ccc3C)S(C)(=O)=O)cc2)c(C)c1,0,10918,65*,-1,0
CCOC(=O)c1cc(N)cc([N+](=O)[O-])c1,-8,2374,-2,-2,-1
Cc1nc(N2CCN(c3ccccc3)CC2)nc2c1C(=O)CC(C)C2 (stereo not drawn),1,21996*,9,-2,1
SMILES,BoNT-F LC inh,Bead autofluor,BJeLR lethal,Anthrax LF inh2,BoNT-A LC inh2
COCCNC(=O)C1(C)CCCN(C(=O)c2cc(C)oc2C)C1 (stereo not drawn),6,2829,·,-7,0
CCOC(=O)N1CCN(C(=O)c2ccc(C)c(S(=O)(=O)Nc3cccc(C)c3C)c2)CC1,-16,9944,1,2,?
COc1nc(OCCNS(=O)(=O)c2ccc(C)cc2)nc(N(C)C)n1,-7,3636,-13,8,1
Cc1ccc2[nH]c3c(c2c1)CC/C(=C/c1ccccc1)C3=O,12,8375,0,-6,3
O=C(CCCn1c(=S)[nH]c2cc3c(cc2c1=O)OCO3)N1CCN(c2ccccc2F)CC1,7,9260,-3,-3,0
CCCCN(CCCC)S(=O)(=O)c1ccc(NS(=O)(=O)c2ccc(NC(C)=O)cc2)cc1,-3,21196*,0,1,?
Cc1ccc2cc(C)c(N3CCN(c4ccccn4)CC3)nc2c1,-3,23535*,-10,-4,0
c1cc(-c2ccc3nncn3c2)ccc1CN1CCOCC1,-6,3033,·,-1,0
COc1ccc(/C=C/CN2CCC(C(=O)NC(c3ccc(F)cc3)c3ccc4ccccc4n3)CC2)cc1 (stereo not drawn),-23,4830,·,-4,-1
Cc1ccc2nc(SCC(=O)c3ccc4c(c3)OCO4)[nH]c2c1,3,5248,-1,-9,0
Cc1ccc(/C=C2/CCc3c([nH]c4ccccc34)C2=O)cc1,3,23420*,2,1,0
C[C@@H]1C=CC(=O)O[C@@H]1c1ccc(Cl)cc1,·,·,77*,·,·
COc1ccc(CC(NC(C)=O)C(=O)N2CCN(C(=O)Nc3ccc(Cl)cc3)CC2)cc1OC (stereo not drawn),-1,22516*,·,-8,1
CCCC(=O)OCCNc1cc(Sc2nccn2C)c2nonc2c1[N+](=O)[O-],-1,2124,94*,-1,0
Cc1ccc(C(=O)N/C(=C\c2ccc([N+](=O)[O-])cc2)C(=O)NCCc2ccccc2)cc1,-6,25796*,-4,-3,-5
CC(C)CCNC(=O)C1CC(=O)N(CCc2ccccc2)C1 (stereo not drawn),-14,3663,7,12,0
Cc1ccc(NC(=O)C(C)C(=O)Nc2ccc(C)cc2)cc1,0,4833,-1,-5,0
CCOc1ccc(CC(=O)Nc2sc(Cc3ccccc3)c(C)c2C(N)=O)cc1OCC,3,23316*,-14,3,2
Cc1ccc(OCC(=O)NN=C2c3ccccc3-c3ccccc32)cc1,0,23454*,-4,1,-1
COc1ccc(OC)c(CC(=O)O)c1,-4,23906*,6,-1,?
COC(=O)Nc1ccc(S(=O)(=O)N2CCCCCC2)cc1,-1,11195,-19,-6,-1
Clc1ccc(-c2nnc3c4ccccc4nc(N4CCOCC4)n23)cc1Cl,-10,21865*,1,-3,?
O=C(O)c1cccnc1SC1CC(=O)N(CCc2ccccc2)C1=O (stereo not drawn),-3,24601*,-15,0,-2
COc1cc(C(=O)N2CCCC(c3nc(-c4cccs4)no3)C2)cc(OC)c1OC (stereo not drawn),-4,17019*,-13,-9,-5
N#Cc1cccc(NC(=O)CSc2nnc(C3CC3)n2C2CC2)c1,3,7817,·,3,-2
SMILES,BoNT-F LC inh,Bead autofluor,BJeLR lethal,Anthrax LF inh2,BoNT-A LC inh2
COc1ccc(Cl)cc1NC(=O)C12CCC(C)(C(=O)O1)C2(C)C (stereo not drawn),-8,11956,-19,-6,-1
C=CCN(c1ccc(C(=O)NCCc2ccccc2)cc1)S(C)(=O)=O,0,16236*,4,1,1
COc1ccccc1Cn1c(=S)[nH]c2cc(C(=O)NCCCN3CCOCC3)ccc2c1=O,10,5953,3,-1,0
Cc1cc(Nc2ccccc2N2CCOCC2)n2ncnc2n1,-1,16563*,-1,-2,0
Cc1cccnc1Nc1nc(-c2ccccn2)cs1,-1,3055,53*,1,-2
CS(=O)(=O)N(Cc1ccccc1)c1ccc(C(=O)NCc2ccccc2)cc1,4,22531*,-8,-11,2
Cc1nn(-c2ccccc2)c(Cl)c1CN(C(=O)CCl)c1ccc(Cl)cc1,0,9095,133*,-2,1
COc1ccc(CCN=c2c([N+](=O)[O-])nn(-c3cccc(C)c3)n2O)cc1OC,40*,4431,0,-4,4
O=C(/C=C/c1cccs1)Nc1ccc(Br)cn1,-5,1874,53*,-2,0
